The panel holds about 79,000 compounds, 15% with a hit somewhere; the sample as a whole holds those more often. Calls of active or inactive are those of the source. Rule as the data show it: active = growth inhibition above about 70%; inactive = the rest.
Tests used:
[1] = NCI Yeast Anticancer Drug Screen. Data for the wt1 strain (AID 149);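 also: 0% = growth of vehicle-treated wt1 cultures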; conditions: S. cerevisiae wt1 strain (SPY 50644) growth inhibition, hits give high values
Procedure, shortened: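 Yeast wt1 strain exposed to compounds; growth inhibition measured relative to vehicle-treated controls.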

[2] = NCI Yeast Anticancer Drug Screen. Data for the rad50EPP+ strain (AID 151);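 also: 0% = growth of vehicle-treated control cultures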; conditions: S. cerevisiae rad50 mutant strain, hits give high values
Procedure, shortened: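 Yeast strain carrying rad50 alteration (rad50EPP+) exposed to compounds; growth inhibition measured relative to vehicle-treated controls.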

[3] = NCI Yeast Anticancer Drug Screen. Data for the mgt1 strain (AID 153); conditions: S. cerevisiae mgt1 mutant growth inhibition, hits give high values
Procedure, shortened: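 Yeast mgt1 strain (DNA repair/cell-cycle alteration panel) exposed to compounds; growth inhibition measured relative to vehicle-treated controls.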

[4] = NCI Yeast Anticancer Drug Screen. Data for the mec2-1 strain (AID 157); conditions: S. cerevisiae mec2-1 strain, hits give high values
Procedure, shortened: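 mec2-1 yeast strain, carrying an alteration in DNA damage repair or cell cycle control, was exposed to compounds; growth inhibition was measured relative to vehicle-treated controls.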

[5] = NCI Yeast Anticancer Drug Screen. Data for the CLN2oe strain (AID 163);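 also: 0% = growth of vehicle-only control cultures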; conditions: S. cerevisiae CLN2oe strain, hits give high values
Procedure, shortened: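 Yeast cells carrying a defined cell-cycle control alteration were exposed to test compounds. Growth inhibition was scored against vehicle-treated control cultures.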

[6] = NCI Yeast Anticancer Drug Screen. Data for the cln2 rad14 strain (AID 165);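 also: 0% = growth equal to vehicle treated cultures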; conditions: S. cerevisiae cln2 rad14 strain, hits give high values
Procedure, shortened: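 Yeast carrying cln2 and rad14 alterations (cell cycle control and DNA damage repair) were exposed to compounds. Growth inhibition was measured against vehicle-treated controls.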

[7] = NCI Yeast Anticancer Drug Screen. Data for the bub3 strain (AID 167); conditions: S. cerevisiae bub3 mutant strain, hits give high values
Procedure, shortened: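 Compounds were applied to a genetically altered yeast strain carrying a cell-cycle control defect. Growth inhibition was scored against vehicle-treated controls.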

[8] = NCI Yeast Anticancer Drug Screen. Data for the wt2 strain (AID 169);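 also: 0% = growth of vehicle-treated yeast cultures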; conditions: S. cerevisiae wt2 strain growth inhibition, hits give high values
Procedure, shortened: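 Yeast cells were exposed to test compounds, and growth inhibition was measured relative to vehicle-treated controls.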

[9] = NCI Yeast Anticancer Drug Screen. Data for the mlh1 strain (AID 171);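 also: 0% = growth of vehicle-treated control cultures of the same strain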; conditions: S. cerevisiae mlh1 strain growth inhibition, hits give high values
Procedure, shortened: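 Yeast carrying a defined genetic alteration in DNA damage repair or cell cycle control were exposed to test compounds. Growth inhibition was measured relative to vehicle-treated controls.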

[10] = NCI Yeast Anticancer Drug Screen. Data for the sgs1 strain (AID 173);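 also: 0% = growth of vehicle-only control cultures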; conditions: S. cerevisiae sgs1 mutant, hits give high values
Procedure, shortened: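 Yeast mutant strains carrying defined defects in DNA damage repair or cell cycle control were exposed to test compounds. Growth inhibition was scored against vehicle-treated controls.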

[11] = NCI Yeast Anticancer Drug Screen. Data for the mlh1 rad18 strain (AID 175); conditions: S. cerevisiae mlh1 rad18 strain growth inhibition, hits give high values
Procedure, shortened: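 Growth inhibition of the yeast strain was measured after compound exposure and expressed relative to vehicle-treated controls. The strain carries defined defects in DNA damage repair.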

[12] = NCI Yeast Anticancer Drug Screen. Data for the rad18 strain (AID 177); conditions: S. cerevisiae rad18 mutant growth inhibition, hits give high values
Procedure, shortened: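 Yeast carrying a defined DNA damage repair alteration were exposed to compounds. Growth inhibition was expressed relative to vehicle-treated controls.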

[13] = NCI Yeast Anticancer Drug Screen. Data for the rad50 strain (AID 155);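 also: 0% = growth of vehicle-only cultures of the same strain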; conditions: S. cerevisiae rad50 strain growth inhibition, hits give high values
Procedure, shortened: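 Yeast carrying a defined DNA repair defect were exposed to test compounds, and growth was compared with vehicle-treated controls to give percent inhibition.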

[14] = NCI Yeast Anticancer Drug Screen. Data for the rad14 strain (AID 159);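 also: 0% = growth of vehicle-treated control cultures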; conditions: S. cerevisiae rad14 strain growth inhibition, hits give high values
Procedure, shortened: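 Yeast cells carrying a defined DNA-repair defect were exposed to compounds, and growth inhibition was calculated relative to vehicle-treated control cultures.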

[15] = NCI Yeast Anticancer Drug Screen. Data for the sgs1 mgt1 strain (AID 161);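 also: 0% = growth of cultures given vehicle only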; conditions: S. cerevisiae sgs1 mgt1 strain, hits give high values
Procedure, shortened: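 Growth of a repair-deficient yeast mutant was monitored after compound treatment and expressed as inhibition relative to vehicle-treated cultures.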

[16] = at 5.0 µM (retest, dose inferred, filed as 0.5)
[17] = at 50.0 µM (retest, dose inferred, filed as 5.0)

Measured: growth inhibition

CN(C)CCNC(=O)c1cccc2nc3c(ccc4ccccc43)nc12
inactive: [1]; at 1.2 µM -3% | [1]; at 3.7 µM -2% | [1]; at 11.0 µM 2% | [1]; at 33.0 µM 17% | [2]; at 1.2 µM -3% | [2]; at 3.7 µM 1% | [2]; at 11.0 µM 15% | [3]; at 1.2 µM -1% | [3]; at 3.7 µM -1% | [3]; at 11.0 µM 1% | [3]; at 33.0 µM 31% | [4]; at 1.2 µM -1% | [4]; at 3.7 µM 2% | [4]; [16] 5% | [4]; at 11.0 µM 10% | [4]; at 33.0 µM 25% | [4]; [17] 23% | [5]; at 1.2 µM -5% | [5]; at 3.7 µM -1% | [5]; at 11.0 µM -2% | [5]; at 33.0 µM 18% | [6]; [16] 4% | [6]; [17] 57% | [6]; at 50.0 µM 26.9% | [7]; at 1.2 µM 1% | [7]; at 3.7 µM 3% | [7]; [16] -40% | [7]; at 11.0 µM 5% | [7]; at 33.0 µM 24% | [7]; [17] 43% | [7]; at 50.0 µM 24.1% | [8]; at 1.2 µM -2% | [8]; at 3.7 µM 6% | [8]; at 11.0 µM -2% | [8]; at 33.0 µM 13% | [9]; at 1.2 µM -1% | [9]; at 3.7 µM 0% | [9]; at 11.0 µM 3% | [9]; at 33.0 µM 28% | [10]; at 1.2 µM -4% | [10]; at 3.7 µM -4% | [10]; at 11.0 µM 1% | [10]; at 33.0 µM 30% | [11]; [16] 7% | [12]; at 1.2 µM -2% | [12]; at 3.7 µM 2% | [12]; at 11.0 µM 11% | [12]; at 33.0 µM 61%
active: [1]; at 100.0 µM 85% | [2]; at 33.0 µM 75% | [2]; at 100.0 µM 96% | [3]; at 100.0 µM 99% | [4]; at 50.0 µM 73.8% | [4]; at 100.0 µM 94% | [5]; at 100.0 µM 72% | [7]; at 100.0 µM 97% | [8]; at 100.0 µM 92% | [9]; at 100.0 µM 98% | [10]; at 100.0 µM 98% | [11]; [17] 92% | [11]; at 50.0 µM 90.2% | [12]; at 100.0 µM 99%

CN(C)N=Nc1ccc(NC=O)cc1
active: [1]; at 33.0 µM 92% | [1]; at 100.0 µM 99% | [2]; at 33.0 µM 86% | [2]; at 100.0 µM 98% | [13]; at 33.0 µM 97% | [13]; at 50.0 µM 89.7% | [13]; at 100.0 µM 99% | [4]; at 33.0 µM 90% | [4]; at 50.0 µM 91.8% | [4]; at 100.0 µM 99% | [14]; at 33.0 µM 77% | [14]; at 100.0 µM 98% | [5]; at 33.0 µM 98% | [5]; at 100.0 µM 99% | [6]; at 50.0 µM 85.2% | [7]; at 33.0 µM 94% | [7]; at 50.0 µM 78.7% | [7]; at 100.0 µM 99% | [8]; at 33.0 µM 96% | [8]; at 100.0 µM 99% | [9]; at 33.0 µM 91% | [9]; at 100.0 µM 99% | [10]; at 33.0 µM 93% | [10]; at 100.0 µM 99% | [11]; at 50.0 µM 87.4% | [12]; at 33.0 µM 98% | [12]; at 100.0 µM 99%
inactive: [1]; at 1.2 µM -2% | [1]; at 3.7 µM 1% | [1]; at 11.0 µM 9% | [2]; at 1.2 µM 11% | [2]; at 3.7 µM 6% | [2]; at 11.0 µM 8% | [13]; at 1.2 µM 5% | [13]; at 3.7 µM 4% | [13]; [16] 23% | [13]; at 11.0 µM 17% | [13]; [17] 67% | [4]; at 1.2 µM 0% | [4]; at 3.7 µM 13% | [4]; [16] 23% | [4]; at 11.0 µM 20% | [4]; [17] 47% | [14]; at 1.2 µM 6% | [14]; at 3.7 µM 3% | [14]; at 11.0 µM 9% | [15]; [16] -7% | [15]; [17] -44% | [15]; at 50.0 µM 66.2% | [5]; at 1.2 µM 31% | [5]; at 3.7 µM 27% | [5]; at 11.0 µM 49% | [6]; [16] -7% | [6]; [17] -19% | [7]; at 1.2 µM 15% | [7]; at 3.7 µM 18% | [7]; [16] -3% | [7]; at 11.0 µM 27% | [7]; [17] -22% | [8]; at 1.2 µM 18% | [8]; at 3.7 µM 9% | [8]; at 11.0 µM 14% | [9]; at 1.2 µM 2% | [9]; at 3.7 µM -7% | [9]; at 11.0 µM 6% | [10]; at 1.2 µM 2% | [10]; at 3.7 µM -5% | [10]; at 11.0 µM 8% | [11]; [16] 32% | [11]; [17] 65% | [12]; at 1.2 µM 19% | [12]; at 3.7 µM 24% | [12]; at 11.0 µM 35%

Source: PubChem BioAssay (NCI)
